Casp6 inh = blocks human caspase-6 cleavage activity. P55212. purified caspase-6, Z-VEID-R110 cleavage fluorescence. inhibition, % at 12.5 µM. actives 0.53% (n = 350,000). AID 686996;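 active means mean inhibition across replicates at least about 35%, with every replicate also reaching that limit, limit read from the data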;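 further: 0% = median of neutral control wells and 100% = no fluorescence left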
RAD52 anneal inh = RAD52 (human) annealing inhibition; actives 0.46% (n = 360,000); inhibition, % at 18.7 µM; P43351; recombinant RAD52 DNA annealing, FRET fluorescence;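 active means every replicate showing at least 50% inhibition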
Target sequence (P43351 whole entry, looked up): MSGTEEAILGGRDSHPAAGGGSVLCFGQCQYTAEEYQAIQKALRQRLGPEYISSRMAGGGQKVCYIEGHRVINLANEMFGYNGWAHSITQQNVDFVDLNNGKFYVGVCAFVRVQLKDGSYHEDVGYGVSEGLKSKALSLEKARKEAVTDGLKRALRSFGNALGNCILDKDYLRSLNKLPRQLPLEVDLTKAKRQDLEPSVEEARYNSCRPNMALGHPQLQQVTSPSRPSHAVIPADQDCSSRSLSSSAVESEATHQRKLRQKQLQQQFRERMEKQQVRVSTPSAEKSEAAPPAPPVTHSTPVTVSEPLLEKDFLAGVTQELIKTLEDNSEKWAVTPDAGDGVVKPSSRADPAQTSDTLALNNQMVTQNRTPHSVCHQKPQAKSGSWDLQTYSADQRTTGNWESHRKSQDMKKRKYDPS
Glyco luc inh = N-linked glycosylation inhibition; AID 588692; actives 0.23% (n = 360,000); reporter increase, % at 12.5 µM; D54 ERlucT glycosylation luciferase reporter, 24 h; percent of 100 nM tunicamycin response;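 active means mean luciferase reporter signal, scaled so untreated is 0 and the glycosylation-blocking control 100, at or above a set limit in every replicate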;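 further: luciferase carries N-glycosylation sites so blocking glycosylation raises the light; 0% = median of neutral control wells and 100% = median of 100 nM tunicamycin wells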
NSD2 inh = NSD2 (human) methyltransferase inhibition; inhibition, % at 12.5 µM; actives 0.54% (n = 310,000); O96028; NSD2 peptide methylation, AlphaScreen, 120 min; AID 743445; in the data active means inhibition above about 50%
RAD54 inh = blocks human RAD54 Holliday junction branch migration | actives 0.14% (n = 360,000) | FAM/BHQ fluorescence | inhibition, % at 10.4 µM | AID 602329;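 active means mean normalized replicate activity at least 40 and at least half of replicates scoring 40 or more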;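 further: 0% = median of neutral control wells and 100% = median of positive control wells; inhibitors cause a drop in the FAM fluorescence signal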
AlphaScreen art = interferes with AlphaScreen signal, flagging NSD2 false positives. AC35, µM (top dose mostly 10 µM), inactives show at the top dose activity change, negative = signal loss. actives 9.4% (n = 1,500). shares compounds with NSD2 inh. AlphaScreen artifact counterscreen, preloaded methylated H4 peptide. AID 1053174; call rule not given here
Starred values were filed as active, the others as inactive. An excerpt weighted towards active compounds, which were near 1.2% of everything screened.

Results for CCc1ccccc1NC(=O)Cn1nnc(C(=O)NCc2cccs2)c1N ?
Glyco luc inh: inconclusive; NSD2 inh: -7

Results for O=C(OCc1cnc(Cl)s1)c1cccs1 ?
Casp6 inh: -1; RAD52 anneal inh: -6; Glyco luc inh: 1; NSD2 inh: 52*; RAD54 inh: -6; AlphaScreen art: 2%

Results for O=C(N=C1c2ccccc2CN1c1cccc(S(=O)(=O)N2CCOCC2)c1)c1ccccc1 ?
NSD2 inh: 2

Results for O=C1NC2=C(CCc3ccccc32)C(c2ccccc2)N1 (stereo not given) ?
Casp6 inh: -3; RAD52 anneal inh: -18; Glyco luc inh: 3; NSD2 inh: 93*; RAD54 inh: 5; AlphaScreen art: -2%

Results for C/C=C/c1ccc(C2[C@@H]3CN(C(=O)c4ccc5c(c4)OCO5)C[C@H]2N3)cc1 (stereo not given in full) ?
Casp6 inh: 6; RAD52 anneal inh: -2

Results for COc1ccc2c3c(n(C)c2c1)[C@H](CO)N(C(=O)C1CCCC1)CC31CCN(CC2CCCC2)CC1 ?
Casp6 inh: 2; RAD52 anneal inh: 18

How did N#Cc1cccc(-c2ccc(C3[C@H]4CNC[C@@H]3N4C(=O)Nc3ccc(Cl)cc3)cc2)c1 (stereo not given in full) do in these assays?
Casp6 inh: 0; RAD52 anneal inh: -28

What do the screens show for `Cc1cc(-c2n[nH]c(=S)n2N=Cc2cccc(OCc3ccccc3)c2)n[nH]1`?
NSD2 inh: 63*; AlphaScreen art: -9%

What do the screens show for `NC(=O)N/N=C/c1ccc([N+](=O)[O-])o1`?
Casp6 inh: 13; RAD52 anneal inh: -10; Glyco luc inh: 7; RAD54 inh: 3

How did Cc1ccc(NC(=O)c2cc([N+](=O)[O-])ccc2NCc2cccnc2)cc1Cl do in these assays?
Glyco luc inh: -7; NSD2 inh: 127*; RAD54 inh: 21; AlphaScreen art: -7%

Results for CCN(CC)c1ccc(N)cc1 ?
Glyco luc inh: -16; RAD54 inh: -2

Results for Cc1cc(C)n(CCc2nc(-c3cccs3)cs2)n1 ?
Glyco luc inh: -2; NSD2 inh: -2; RAD54 inh: -5

What do the screens show for `CO[C@@H]1CN(C)C(=O)c2ccc(NC(=O)C3CC3)cc2OC[C@H](C)N(CC2CCOCC2)C[C@H]1C`?
RAD52 anneal inh: 4; RAD54 inh: 4

How did C[C@@H]1CCCCO[C@@H](CN(C)S(=O)(=O)c2ccc(F)cc2)[C@H](C)CN([C@@H](C)CO)C(=O)c2cc(NS(=O)(=O)c3cccs3)ccc2O1 do in these assays?
Casp6 inh: -2; RAD52 anneal inh: -40; RAD54 inh: 2

What do the screens show for `CCCOc1ccc(C(C)=O)cc1CC(C(N)=O)C(N)=O`?
Glyco luc inh: 0; NSD2 inh: 135*; RAD54 inh: 5; AlphaScreen art: 2%

Results for O=C(NCC[C@H]1CC[C@H](NS(=O)(=O)Cc2ccccc2)[C@@H](CO)O1)C1CCC1 ?
Casp6 inh: 1; RAD52 anneal inh: -5; RAD54 inh: 4

Results for COc1cccc(CNC(=S)Nc2ccc(Cl)cc2C)c1 ?
Casp6 inh: -4; RAD52 anneal inh: 0; Glyco luc inh: -2; NSD2 inh: 75*; RAD54 inh: 0; AlphaScreen art: 3%

How did C[C@H](CO)N1C[C@H](C)[C@@H](CN(C)C(=O)Nc2ccccc2)Oc2ccc(NS(C)(=O)=O)cc2CC1=O do in these assays?
Casp6 inh: -5; RAD52 anneal inh: 5; RAD54 inh: -12

Results for Cn1c(=N)n(CC(=O)c2ccc(Br)s2)c2ccccc21 ?
Glyco luc inh: -15; NSD2 inh: 1; RAD54 inh: 0

Results for Cc1ccc(S(=O)(=O)N(C)C[C@@H]2Oc3c(NC(=O)c4cnccn4)cccc3C(=O)N([C@@H](C)CO)C[C@@H]2C)cc1 ?
Casp6 inh: -1; RAD52 anneal inh: -14; RAD54 inh: 5

What do the screens show for `COc1ccc(CN(C)C[C@@H]2OCCCC[C@H](C)Oc3ccc(NC(=O)Nc4c(C)noc4C)cc3C(=O)N([C@@H](C)CO)C[C@@H]2C)cc1`?
Casp6 inh: 0; RAD52 anneal inh: 4; RAD54 inh: 4

How did COc1ccc(Cc2nnc(NC(=O)C3CC(=O)N(c4ccc(OC)cc4)C3)s2)cc1 (stereo not given) do in these assays?
Casp6 inh: 6; RAD52 anneal inh: -27; Glyco luc inh: -1; NSD2 inh: 73*; RAD54 inh: -4; AlphaScreen art: -2%

Results for COCCCNC(=S)Nc1cccc2ncccc12 ?
Casp6 inh: 1; RAD52 anneal inh: -10; Glyco luc inh: 5; NSD2 inh: 86*; AlphaScreen art: -1%

What do the screens show for `CC1(C)CC(N=C2C=CC3=NC45CCCCC4CC4=C(CCCC4)N5C3=C2)CC(C)(C)N1` (stereo not given)?
NSD2 inh: 64*; AlphaScreen art: -6%

How did CN(C)c1cccc(C(=O)N/N=C/c2ccccc2F)c1 do in these assays?
Casp6 inh: 7; RAD52 anneal inh: -9; Glyco luc inh: -19; NSD2 inh: 11

How did COc1cccc(CN2C(=O)C(C)N(C(=O)c3c(F)cccc3F)c3ccccc32)c1 (stereo not given) do in these assays?
Casp6 inh: -3; RAD52 anneal inh: -11; Glyco luc inh: -3; NSD2 inh: 104*; RAD54 inh: -7; AlphaScreen art: -8%

What do the screens show for `O=C1Nc2c(Cl)cccc2C1=O`?
Casp6 inh: 37*; RAD52 anneal inh: -8; Glyco luc inh: 2; NSD2 inh: 126*; RAD54 inh: -1; AlphaScreen art: 4%

What do the screens show for `O=C(c1ccccc1)N1C[C@@H]2[C@H](c3ccccc31)[C@@H](CO)N2C(=O)CN1CCOCC1`?
Casp6 inh: -1; RAD52 anneal inh: 5; RAD54 inh: 8

Results for O=C1C=C(N2CCOCC2)c2ccccc2C1=O ?
Casp6 inh: 100*; RAD52 anneal inh: -5; Glyco luc inh: -21; NSD2 inh: active; RAD54 inh: 10; AlphaScreen art: -2%

What do the screens show for `CN(C(=O)c1cccc(N2C(=O)C3C4C=CC(C4)C3C2=O)c1)C1CCCCC1` (stereo not given)?
Casp6 inh: -4; RAD52 anneal inh: -1; Glyco luc inh: 4; NSD2 inh: -7; RAD54 inh: 8

What do the screens show for `CC(C)(C)c1cc(C(=O)N/N=C/c2ccncc2)n[nH]1`?
Casp6 inh: 5; RAD52 anneal inh: 9; Glyco luc inh: 2; NSD2 inh: 55*; RAD54 inh: 0; AlphaScreen art: 1%

How did COc1ccc(COc2ccc3c(C)cc(=O)oc3c2)cc1 do in these assays?
Casp6 inh: 0; RAD52 anneal inh: -6; Glyco luc inh: -3; NSD2 inh: 21; RAD54 inh: 11

Screening data from PubChem BioAssay.
